Common to all, as to test: universal protein binding microarray (PBM); transcription factors of Arabidopsis thaliana; high values mean tight binding
One assay addresses T1, GST-ANAC092(1-176) (Arabidopsis thaliana, UniProt Q9FKA0 1-176).
T1 sequence: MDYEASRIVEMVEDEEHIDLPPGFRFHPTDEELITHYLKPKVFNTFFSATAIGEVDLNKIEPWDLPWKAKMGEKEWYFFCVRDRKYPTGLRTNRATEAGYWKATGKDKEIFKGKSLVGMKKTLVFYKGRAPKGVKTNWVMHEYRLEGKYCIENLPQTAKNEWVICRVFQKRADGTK
Particulars: protein: recombinant; tags: GST; chain copies: 2; dsDNA, one strand shown. The gist of the method:
(§1)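 Binding is expressed as the normalised enrichment score (E-score). Proteins carrying a GST tag, whether NAC-domain, full-length or DNA-binding-domain forms, were induced in cells, and zinc acetate was added for zinc-finger proteins. After purification on glutathione–Sepharose 4B and quantification by A280 or anti-GST western blot, each was applied in duplicate at 200 to 500 nM final to custom all-10-mer Agilent 4 × 180K arrays made double-stranded by primer extension. Gapped and ungapped 8-mers were scored.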

The target in another assay is GST-NTL6(1-168) (Arabidopsis thaliana, UniProt Q9SCK6 1-168). Particulars: protein: recombinant; tags: GST; chain copies: 2; dsDNA, one strand shown. The gist of the method: as §1
The target in another assay is T2, GST-ANAC019 NAC domain (Arabidopsis thaliana, UniProt Q9C932 14-162).
T2 sequence: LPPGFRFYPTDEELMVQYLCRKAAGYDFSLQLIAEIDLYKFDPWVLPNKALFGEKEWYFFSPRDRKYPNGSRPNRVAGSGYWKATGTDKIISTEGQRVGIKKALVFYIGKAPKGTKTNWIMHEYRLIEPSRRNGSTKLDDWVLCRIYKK
Particulars: protein: recombinant; tags: GST; chain copies: 2; dsDNA, one strand shown. The gist of the method: as §1

The target in the next assay is T3, GST-ANAC055(1-171) (Arabidopsis thaliana, UniProt Q9LDY8 1-171).
T3 sequence: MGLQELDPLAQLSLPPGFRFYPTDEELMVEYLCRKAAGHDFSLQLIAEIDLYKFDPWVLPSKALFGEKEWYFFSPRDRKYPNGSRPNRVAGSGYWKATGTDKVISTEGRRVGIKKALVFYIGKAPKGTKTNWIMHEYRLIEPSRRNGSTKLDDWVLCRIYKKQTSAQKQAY
Particulars: protein: recombinant; tags: GST; chain copies: 2; dsDNA, one strand shown. The gist of the method:
as §1

For a further assay, the target named is T4, GST-ATAF1 NAC domain (Arabidopsis thaliana, UniProt Q39013 7-158).
T4 sequence: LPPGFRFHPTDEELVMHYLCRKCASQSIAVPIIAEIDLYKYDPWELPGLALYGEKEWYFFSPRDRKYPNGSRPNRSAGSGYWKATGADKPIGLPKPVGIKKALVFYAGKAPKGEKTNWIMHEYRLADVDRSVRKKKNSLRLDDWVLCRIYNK
Particulars: protein: recombinant; tags: GST; chain copies: 2; dsDNA, one strand shown. The gist of the method:
as §1

For assay [1], the target named is T5, GST-ANAC092(1-285) full length (Arabidopsis thaliana, UniProt Q9FKA0 1-285).
T5 sequence: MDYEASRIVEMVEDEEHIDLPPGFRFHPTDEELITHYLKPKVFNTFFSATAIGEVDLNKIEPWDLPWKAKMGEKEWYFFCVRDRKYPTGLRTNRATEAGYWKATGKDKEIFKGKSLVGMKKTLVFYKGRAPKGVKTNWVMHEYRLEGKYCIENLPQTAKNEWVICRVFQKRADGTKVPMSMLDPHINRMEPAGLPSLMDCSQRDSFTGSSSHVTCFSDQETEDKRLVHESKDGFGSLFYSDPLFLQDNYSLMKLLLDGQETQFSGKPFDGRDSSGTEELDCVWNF
Particulars: protein: recombinant; tags: GST; chain copies: 2; dsDNA, one strand shown. The gist of the method:
as §1

The target of another assay is T6, GST-NAP(1-166) (Arabidopsis thaliana, UniProt O49255 1-166).
T6 sequence: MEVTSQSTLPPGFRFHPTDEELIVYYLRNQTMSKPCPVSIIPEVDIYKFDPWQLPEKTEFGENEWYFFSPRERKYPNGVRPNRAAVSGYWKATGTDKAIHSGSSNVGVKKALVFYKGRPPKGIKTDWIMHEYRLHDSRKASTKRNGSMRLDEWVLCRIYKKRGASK
Particulars: protein: recombinant; tags: GST; chain copies: 2; dsDNA, one strand shown. The gist of the method:
as §1

The target of the next assay is T7, GST-NST2(1-184) (Arabidopsis thaliana, UniProt Q9M274 1-184).
T7 sequence: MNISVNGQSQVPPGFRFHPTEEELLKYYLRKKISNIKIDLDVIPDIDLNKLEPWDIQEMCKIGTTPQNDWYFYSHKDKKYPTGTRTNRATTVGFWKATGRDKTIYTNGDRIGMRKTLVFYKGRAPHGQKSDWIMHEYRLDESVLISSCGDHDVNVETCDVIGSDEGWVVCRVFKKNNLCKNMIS
Particulars: protein: recombinant; tags: GST; chain copies: 2; dsDNA, one strand shown. The gist of the method:
as §1

The target of a further assay is T8, GST-NTL8 NAC domain (Arabidopsis thaliana, UniProt Q9XIN7 14-156).
T8 sequence: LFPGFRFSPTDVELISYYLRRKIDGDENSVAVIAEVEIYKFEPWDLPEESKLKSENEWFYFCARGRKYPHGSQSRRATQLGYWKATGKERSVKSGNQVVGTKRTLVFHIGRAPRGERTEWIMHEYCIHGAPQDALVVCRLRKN
Particulars: protein: recombinant; tags: GST; chain copies: 2; dsDNA, one strand shown. The gist of the method:
as §1

In the next assay the target is T9, GST-SND1(1-203) (Arabidopsis thaliana, UniProt Q9LPI7 1-203).
T9 sequence: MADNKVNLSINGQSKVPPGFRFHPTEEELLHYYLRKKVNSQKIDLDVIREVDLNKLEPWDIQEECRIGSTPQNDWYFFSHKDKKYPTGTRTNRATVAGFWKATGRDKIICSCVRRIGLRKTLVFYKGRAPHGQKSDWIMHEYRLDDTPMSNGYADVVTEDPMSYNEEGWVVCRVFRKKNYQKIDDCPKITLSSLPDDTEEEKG
Particulars: protein: recombinant; tags: GST; chain copies: 2; dsDNA, one strand shown. The gist of the method: as §1

The next assay addresses T10, GST-VND3 NAC domain (Arabidopsis thaliana, UniProt Q9FH59 12-162).
T10 sequence: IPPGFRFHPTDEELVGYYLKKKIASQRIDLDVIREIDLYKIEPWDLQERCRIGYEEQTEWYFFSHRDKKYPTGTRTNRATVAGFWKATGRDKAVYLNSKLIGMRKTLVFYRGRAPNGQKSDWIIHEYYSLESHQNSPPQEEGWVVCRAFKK
Particulars: protein: recombinant; tags: GST; chain copies: 2; dsDNA, one strand shown. The gist of the method: as §1

The target in the next assay is T11, GST-VND7 NAC domain (Arabidopsis thaliana, UniProt Q9C8W9 9-158).
T11 sequence: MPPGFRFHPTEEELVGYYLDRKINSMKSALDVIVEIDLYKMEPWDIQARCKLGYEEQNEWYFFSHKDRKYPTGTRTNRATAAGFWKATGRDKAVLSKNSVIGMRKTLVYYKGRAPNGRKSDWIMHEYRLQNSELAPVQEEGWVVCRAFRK
Particulars: protein: recombinant; tags: GST; chain copies: 2; dsDNA, one strand shown. The gist of the method: as §1

The target of another assay is GST-WRKY1(266-371) (Arabidopsis thaliana, UniProt Q9SI37 266-371). The note with it: protein: recombinant; tags: GST; dsDNA, one strand shown. The gist of the method:
as §1

Sequence of GST-NTL6(1-168) (Q9SCK6 1-168): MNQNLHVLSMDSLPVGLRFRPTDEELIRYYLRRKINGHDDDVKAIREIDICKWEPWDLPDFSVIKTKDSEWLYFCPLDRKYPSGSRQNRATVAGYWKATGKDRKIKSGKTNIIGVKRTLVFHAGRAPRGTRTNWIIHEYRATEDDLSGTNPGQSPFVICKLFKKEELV
Sequence of GST-WRKY1(266-371) (Q9SI37 266-371): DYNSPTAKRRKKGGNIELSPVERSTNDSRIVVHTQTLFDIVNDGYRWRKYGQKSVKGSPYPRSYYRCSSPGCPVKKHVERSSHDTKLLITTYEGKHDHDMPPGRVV

With ATTTCCCC, the binding signal with GST-ANAC092(1-176) stood at 0.143 E-score; with GST-NTL6(1-168), 0.221 E-score; with GST-ANAC019 NAC domain it was 0.13 E-score; with GST-ANAC055(1-171), 0.101 E-score; with GST-ATAF1 NAC domain, 0.0697 E-score; in assay [1] it was 0.175 E-score. Also, the binding signal with GST-NAP(1-166) is 0.0823 E-score; with GST-NST2(1-184), 0.17 E-score; with GST-NTL8 NAC domain, 0.428 E-score; with GST-SND1(1-203) it was 0.199 E-score; with GST-VND3 NAC domain, 0.205 E-score; in the assay with GST-VND7 NAC domain, 0.153 E-score. Also, the binding signal with GST-WRKY1(266-371) amounted to 0.116 E-score.

As for ATTACGTG, the binding signal with GST-ANAC092(1-176) came to 0.457 E-score; with GST-NTL6(1-168), 0.112 E-score; in the assay with GST-ANAC019 NAC domain, 0.468 E-score; with GST-ANAC055(1-171), 0.432 E-score; in the assay with GST-ATAF1 NAC domain, 0.372 E-score; in assay [1], 0.462 E-score. The binding signal was 0.419 E-score with GST-NAP(1-166); 0.296 E-score with GST-NST2(1-184); 0.146 E-score in the assay with GST-NTL8 NAC domain; 0.252 E-score with GST-SND1(1-203); 0.446 E-score with GST-VND3 NAC domain; 0.437 E-score in the assay with GST-VND7 NAC domain. Further, the binding signal with GST-WRKY1(266-371) was found to be 0.127 E-score.

With CAAGGAAA, the binding signal is 0.231 E-score in the assay with GST-ANAC092(1-176); 0.31 E-score with GST-NTL6(1-168); 0.165 E-score with GST-ANAC019 NAC domain; 0.147 E-score with GST-ANAC055(1-171); 0.167 E-score with GST-ATAF1 NAC domain; 0.241 E-score in assay [1]. Further, the binding signal is 0.0952 E-score with GST-NAP(1-166); 0.189 E-score in the assay with GST-NST2(1-184); 0.46 E-score with GST-NTL8 NAC domain; 0.242 E-score with GST-SND1(1-203); 0.202 E-score with GST-VND3 NAC domain; 0.181 E-score in the assay with GST-VND7 NAC domain. Also, the binding signal with GST-WRKY1(266-371) stood at 0.0889 E-score.

AATGCGTG: the binding signal in the assay with GST-ANAC092(1-176) stood at 0.434 E-score; with GST-NTL6(1-168), 0.147 E-score; in the assay with GST-ANAC019 NAC domain it was 0.324 E-score; in the assay with GST-ANAC055(1-171), 0.227 E-score; with GST-ATAF1 NAC domain, 0.271 E-score; in [1], 0.44 E-score. The binding signal with GST-NAP(1-166) turned out to be 0.227 E-score; with GST-NST2(1-184), 0.243 E-score; with GST-SND1(1-203), 0.288 E-score; with GST-VND3 NAC domain it was 0.286 E-score; in the assay with GST-VND7 NAC domain, 0.254 E-score; with GST-WRKY1(266-371) it was 0.087 E-score.

CGTCAAAC: the binding signal with GST-ANAC092(1-176) stood at 0.109 E-score; in the assay with GST-NTL6(1-168) it was 0.0906 E-score; with GST-ANAC019 NAC domain, 0.0928 E-score; with GST-ANAC055(1-171), 0.163 E-score; with GST-ATAF1 NAC domain it was 0.147 E-score; in assay [1], 0.134 E-score. The binding signal was 0.0647 E-score with GST-NAP(1-166); 0.159 E-score with GST-NST2(1-184); 0.198 E-score with GST-SND1(1-203); 0.145 E-score in the assay with GST-VND3 NAC domain; 0.129 E-score in the assay with GST-VND7 NAC domain; 0.44 E-score in the assay with GST-WRKY1(266-371).

ATGCGTAC: the binding signal in the assay with GST-ANAC092(1-176) was determined as 0.362 E-score; with GST-NTL6(1-168), 0.0817 E-score; with GST-ANAC019 NAC domain it was 0.191 E-score; with GST-ANAC055(1-171), 0.17 E-score; with GST-ATAF1 NAC domain, 0.229 E-score; in assay [1], 0.414 E-score. In addition, the binding signal turned out to be 0.237 E-score in the assay with GST-NAP(1-166); 0.192 E-score with GST-NST2(1-184); 0.292 E-score with GST-SND1(1-203); 0.235 E-score with GST-VND3 NAC domain; 0.21 E-score in the assay with GST-VND7 NAC domain; 0.0545 E-score with GST-WRKY1(266-371).

For the sequence CACGCAAG, the binding signal with GST-ANAC092(1-176) amounted to 0.481 E-score; with GST-NTL6(1-168), 0.0685 E-score; in the assay with GST-ANAC019 NAC domain, 0.413 E-score; with GST-ANAC055(1-171), 0.354 E-score; with GST-ATAF1 NAC domain it was 0.268 E-score; in [1], 0.484 E-score. Moreover, the binding signal in the assay with GST-NAP(1-166) turned out to be 0.348 E-score; with GST-NST2(1-184) it was 0.358 E-score; with GST-NTL8 NAC domain, 0.155 E-score; with GST-SND1(1-203) it was 0.404 E-score; with GST-VND3 NAC domain it was 0.415 E-score; in the assay with GST-VND7 NAC domain, 0.367 E-score. In addition, the binding signal with GST-WRKY1(266-371) was 0.0865 E-score.

The values are drawn from PMC4081100, “A DNA-binding-site landscape and regulatory network analysis for NAC transcription factors in Arabidopsis thaliana”.
